Test results: PubChem BioAssay AID1159580 (chemical genetic matrix, 2015)
Out of some 5,500 compounds screened, about 2,000 (36%) were called active. About 18% were inconclusive and are not listed. Rule as the data show it: active = normalized growth mostly below about 0.91 (no sharp cut-off); inconclusive = no clear call, values can overlap the other calls; inactive = mostly above about 0.92. The list shows a part of the results.

Experiment: chemical genetic growth profiling, strain panel (AID 1159580);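 also: tested at 20 µM; growth read once vehicle control cultures reached saturation at 30 °C; 1 = growth at the plate median or of vehicle wells; lower values mean less growth of the strain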
Conditions: S. cerevisiae deletion strains, growth OD
[1] = locus YHR030C, strain SLT2, stronger effect = lower value

Measured: normalized growth

O=C(O)C1c2ccccc2C(=O)N(Cc2ccc3c(c2)OCO3)C1c1cccnc1 (stereo unspecified)
inactive: locus YAL013W, strain DEP1, stronger effect = lower value 1.02 | locus YBR229C, strain ROT2, stronger effect = lower value 1.01 | locus YCL061C, strain MRC1, stronger effect = lower value 0.994 | locus YDL101C, strain DUN1, stronger effect = lower value 1.01 | locus YDL134C, strain PPH21, stronger effect = lower value 0.993 | locus YDR150W, strain NUM1, stronger effect = lower value 0.978 | locus YEL061C, strain CIN8, stronger effect = lower value 1.04 | locus YGR078C, strain PAC10, stronger effect = lower value 1.04 | [1] 1.05 | locus YHR087W, strain rtc3, stronger effect = lower value 1.01 | locus YJR043C, strain POL32, stronger effect = lower value 0.996 | locus YJR075W, strain HOC1, stronger effect = lower value 1.03 | locus YKL190W, strain CNB1, stronger effect = lower value 0.989 | locus YLR039C, strain RIC1, stronger effect = lower value 1.01 | locus YLR058C, strain SHM2 (second series), stronger effect = lower value 0.997 | locus YLR085C, strain ARP6, stronger effect = lower value 1.02 | locus YLR262C, strain YPT6, stronger effect = lower value 0.971 | locus YML094W, strain GIM5, stronger effect = lower value 1.04 | locus YMR219W, strain ESC1, stronger effect = lower value 1 | locus YMR263W, strain SAP30, stronger effect = lower value 1 | locus YNL128W, strain TEP1, stronger effect = lower value 0.993 | locus YNL153C, strain GIM3, stronger effect = lower value 1.01 | locus YNL298W, strain CLA4 (second series), stronger effect = lower value 1.04 | locus YNL322C, strain KRE1, stronger effect = lower value 1.02 | locus YNR030W, strain Alg12, stronger effect = lower value 1 | locus YPL055C, strain LGE1, stronger effect = lower value 1.03 | locus YPL241C, strain CIN2, stronger effect = lower value 0.971 | locus YPR135W, strain CTF4, stronger effect = lower value 0.982

CC(c1cc2ccccc2s1)N(O)C(N)=O (stereo unspecified)
inactive: [1] 1.01 | locus YHR079C, strain IRE1, stronger effect = lower value 0.964 | locus YJL095W, strain BCK1, stronger effect = lower value 0.981 | locus YJR066W, strain TOR1, stronger effect = lower value 0.941 | locus YLR113W, strain HOG1, stronger effect = lower value 0.944 | locus YNL183C, strain NPR1, stronger effect = lower value 0.892 | locus YOR231W, strain MKK1, stronger effect = lower value 0.967 | locus YPL256C, strain CLN2, stronger effect = lower value 0.976
